# Results from PubChem BioAssay (Tox21).
# A number with no mark means an inactive call. Inconclusive results are not listed. Entries that show only a call come without a potency. Activity calls are given as the source filed them. Unless noted, calls follow the shape of the dose curve; as a rule, active = well fitted curve in the direction sought with a large enough effect in the repeat runs; inconclusive = weak or mixed curves; inactive = no such curve, though single readings can be large; an effect the other way counts as inactive or inconclusive.
# How the values were obtained:
# [1] = qHTS assay to identify small molecule agonists of the sonic hedgehog signaling (Shh) pathway - cell viability counter screen (AID 1259366); settings: NIH/3T3 Gli1-Luc viability, CellTiter-Fluor, 24 h; series mostly up to 92.4 µM; also: nearly all actives have a fitted effect of over 50% in size
# How it was run: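 Cells are plated at 2,000 per well and left 4hr at 37C, 5% CO2 before compound addition. After 23hr of treatment, CellTiter-Fluor reagent is added for 1hr at 37C and fluorescence is measured.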
# [2] = qHTS assay to identify small molecule antagonists of the sonic hedgehog signaling (Shh) pathway - cell viability counter screen (AID 1259367); settings: NIH/3T3 Gli1-Luc viability, CellTiter-Fluor, 24 h; series mostly up to 92.4 µM; also: nearly all actives have a fitted effect of over 55% in size
# How it was run: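 Using CellTiter-Fluor, viability of Gli1-Luc reporter 3T3 cells is read by fluorescence in the wells used for the Shh luciferase assay. Treatment lasts 23 hr with conditioned medium, then reagent 1 hr at 37C.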
# [3] = qHTS assay to identify small molecule agonists of the sonic hedgehog signaling (Shh) pathway (AID 1259368; calls by dose curve;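 also: NIH/3T3-derived 3T3Gli1-Luc cells carrying a stable Gli1-driven firefly luciferase reporter; nearly all actives have a fitted effect of over 15% in size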); settings: NIH/3T3 Gli1-Luc reporter, luciferase, 24 h, active compounds read high; series mostly up to 92.4 µM
# How it was run: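 A Gli1 transcriptional response element controlled firefly luciferase in 3T3Gli1-Luc cells. Compounds and a positive control were added 4 hr after plating, and cells were incubated a further 24 hr at 37 C before luminescence detection.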
# [4] = qHTS assay to identify small molecule antagonists of the sonic hedgehog signaling (Shh) pathway (AID 1259369; calls by dose curve; also: nearly all actives have a fitted effect of over 45% in size); settings: NIH/3T3 Gli1-Luc reporter, Shh antagonist, luminescence 24 h; series mostly up to 92.4 µM
# How it was run: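 For antagonist detection, the reporter line received test compounds together with conditioned medium, incubated 24hr at 37 C, 5% CO2, then luminescence was recorded following 30min room-temperature luciferase reagent incubation.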
# [5] = biological target: Estrogen receptor beta (Homo sapiens) (UniProt Q92731); experiment: qHTS assay to identify small molecule agonists of the estrogen receptor beta (ER-beta) signaling pathway (AID 1259377; active = well fitted activation curve with a large enough effect in the signal ratio in the repeat runs, not every such curve was filed as active; the % refers to the signal ratio; also: potency is read from the fitted curve at half-maximal effect); settings: ER-beta-UAS-bla HEK293T, beta-lactamase FRET ratio, 16 h; series mostly up to 92.4 µM
# How it was run: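 Agonist mode cell assay in GripTite HEK293T cells expressing an ER-beta fusion that drives beta-lactamase from an Upstream Activator Sequence; 16 hr compound exposure at 37C, then 2 h LiveBLAzer B/G FRET substrate at room temperature, fluorescence read-out.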
# [6] = biological target: Estrogen receptor beta (Homo sapiens) (UniProt Q92731); experiment: qHTS assay to identify small molecule antagonists of the estrogen receptor beta (ER-beta) signaling pathway (AID 1259378; active = well fitted inhibition curve with a large enough effect in the signal ratio in the repeat runs, not every such curve was filed as active; the % refers to the signal ratio); settings: ER-beta-UAS-bla HEK293T, beta-lactamase FRET ratio, 16 h; series mostly up to 92.4 µM
# How it was run: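 Antagonist mode: compounds added to beta-lactamase reporter HEK293T ER-beta-UAS cells stimulated with E2 (1nM final), 16 hr at 37C. LiveBLAzer B/G FRET substrate, 2 hours room temperature, fluorescence read-out.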
# [7] = qHTS assay to identify small molecule agonists of the androgen receptor (AR) signaling pathway in the presence of an antagonist - cell viability counter screen (AID 1259379); settings: MDA-kb2 viability, CellTiter-Fluor, 16 h; series mostly up to 92.4 µM;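 also: MDA-kb2 human breast cancer cells carrying an MMTV luciferase reporter; nearly all actives have a fitted effect of over 25% in size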
# How it was run: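 Seed MDA-kb2 at 3,000 cells/well; incubate 5 hr, 37C, 0% CO2. Add nilutamide to 3.0uM final, then pin compounds at 15 concentrations. Incubate 16 hr. Add CellTiter-Fluor at 15 hr, read fluorescence after 1 hr.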
# [8] = qHTS assay to identify small molecule agonists of the estrogen receptor beta (ER-beta) signaling pathway - cell viability counter screen (AID 1259380); settings: ER-beta-bla HEK293T viability, CellTiter-Glo luminescence, 16 h; series mostly up to 92.4 µM; also: nearly all actives have a fitted effect of over 30% in size
# How it was run: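 CellTiter-Glo read, 30 min RT, same wells as bla assay; cells ER-beta-UAS-bla HEK293T; 16 hr compound, 37C; medium 2% charcoal-stripped FBS.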
# [9] = qHTS assay to identify small molecule antagonists of the estrogen receptor beta (ER-beta) signaling pathway - cell viability counter screen (AID 1259382); settings: ER-beta-UAS-bla HEK293T viability, CellTiter-Glo luminescence, 16 h; series mostly up to 92.4 µM;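 also: HEK293T cells carrying ER-beta-UAS-bla reporter stimulated with estradiol; nearly all actives have a fitted effect of over 55% in size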
# How it was run: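 In this multiplexed counter screen, cells were seeded at 2,000 per well in medium with 2% charcoal-stripped FBS and incubated 6 hr before compound and 1nM final E2 were added. Sixteen hours later, ATP-based luminescence reported viability.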
# [10] = biological target: Androgen receptor (Homo sapiens) (UniProt P10275); experiment: qHTS assay to identify small molecule agonists of the androgen receptor (AR) signaling pathway in the presence of an antagonist (AID 1259381; calls by dose curve; also: nearly all actives have a fitted effect of over 15% in size); settings: MDA-kb2 MMTV-luciferase, AR agonist + nilutamide, 16 h; series mostly up to 92.4 µM
# How it was run: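 Test compounds at 15 concentrations were incubated for 16hr with MDA-kb2 reporter cells in presence of 3.0uM nilutamide (final). Signal: ONE-Glo luciferase luminescence.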
# Sequence of Estrogen receptor beta (Homo sapiens) (Q92731 whole entry, looked up, the tested form may be a part): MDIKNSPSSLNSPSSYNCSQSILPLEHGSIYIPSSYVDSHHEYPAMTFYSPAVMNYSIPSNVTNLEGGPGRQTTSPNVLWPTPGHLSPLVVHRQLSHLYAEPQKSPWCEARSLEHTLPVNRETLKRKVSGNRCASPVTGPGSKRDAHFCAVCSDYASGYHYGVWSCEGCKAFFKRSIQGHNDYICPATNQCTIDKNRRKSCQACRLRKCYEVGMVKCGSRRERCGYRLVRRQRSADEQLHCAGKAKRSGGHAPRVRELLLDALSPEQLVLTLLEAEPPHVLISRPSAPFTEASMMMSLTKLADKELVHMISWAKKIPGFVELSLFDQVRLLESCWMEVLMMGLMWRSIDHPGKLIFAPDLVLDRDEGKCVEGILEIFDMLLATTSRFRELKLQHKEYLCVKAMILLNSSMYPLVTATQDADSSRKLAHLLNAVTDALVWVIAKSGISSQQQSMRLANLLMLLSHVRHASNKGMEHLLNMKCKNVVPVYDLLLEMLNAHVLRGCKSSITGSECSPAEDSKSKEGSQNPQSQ
# Sequence of Androgen receptor (Homo sapiens) (P10275 whole entry, looked up): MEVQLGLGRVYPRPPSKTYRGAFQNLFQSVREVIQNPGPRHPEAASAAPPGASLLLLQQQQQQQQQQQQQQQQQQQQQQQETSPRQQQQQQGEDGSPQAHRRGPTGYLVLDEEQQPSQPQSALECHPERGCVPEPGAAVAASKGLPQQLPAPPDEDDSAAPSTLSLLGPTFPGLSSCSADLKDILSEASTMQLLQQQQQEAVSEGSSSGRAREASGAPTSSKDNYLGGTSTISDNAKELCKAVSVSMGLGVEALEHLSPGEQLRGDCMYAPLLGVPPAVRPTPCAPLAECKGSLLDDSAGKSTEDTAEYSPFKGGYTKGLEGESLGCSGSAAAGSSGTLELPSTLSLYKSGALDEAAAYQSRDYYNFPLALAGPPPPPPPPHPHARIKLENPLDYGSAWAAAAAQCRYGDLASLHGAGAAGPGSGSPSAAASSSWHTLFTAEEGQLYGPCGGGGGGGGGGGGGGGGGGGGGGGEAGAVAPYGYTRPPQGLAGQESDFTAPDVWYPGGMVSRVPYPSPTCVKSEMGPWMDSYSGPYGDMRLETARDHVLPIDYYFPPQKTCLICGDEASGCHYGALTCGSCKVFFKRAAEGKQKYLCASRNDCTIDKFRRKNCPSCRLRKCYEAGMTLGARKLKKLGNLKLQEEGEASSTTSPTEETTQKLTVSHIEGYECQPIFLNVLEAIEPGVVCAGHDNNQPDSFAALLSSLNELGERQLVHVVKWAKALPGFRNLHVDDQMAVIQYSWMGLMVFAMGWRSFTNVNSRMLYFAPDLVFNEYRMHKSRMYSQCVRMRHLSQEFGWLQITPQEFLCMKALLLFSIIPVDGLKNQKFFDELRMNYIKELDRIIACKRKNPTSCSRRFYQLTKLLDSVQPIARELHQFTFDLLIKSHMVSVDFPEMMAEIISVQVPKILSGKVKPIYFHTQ
smiles,measurement,setting,value
CCCCN=C(N)N=C(N)N,outcome,[1],inactive
same,outcome,[2],inactive
same,outcome,[3],inactive
same,Potency,[4],inactive
same,Potency,[5],inactive
same,outcome,[6],inactive
same,outcome,[7],inactive
same,Potency,[8],inactive
same,outcome,[9],inactive
CCN1CCN(C(=O)N[C@@H](C(=O)N[C@@H]2C(=O)N3[C@@H]2SC(C)(C)[C@H]3C(=O)O)c2ccccc2)C(=O)C1=O,outcome,[1],inactive
same,outcome,[2],inactive
same,outcome,[3],inactive
same,Potency,[4],inactive
same,Potency,[5],inactive
same,outcome,[6],inactive
same,outcome,[7],inactive
same,outcome,[9],inactive
CCO[Si](CC(C)C)(OCC)OCC,outcome,[1],inactive
same,outcome,[2],inactive
same,outcome,[3],inactive
same,Potency,[4],inactive
same,Potency,[5],inactive
same,outcome,[6],inactive
same,outcome,[7],inactive
same,outcome,[9],inactive
CC(C)OCCO,outcome,[1],inactive
same,outcome,[2],inactive
same,outcome,[3],inactive
same,Potency,[4],inactive
same,Potency,[5],inactive
same,outcome,[6],inactive
same,outcome,[7],inactive
same,Potency,[8],inactive
same,outcome,[9],inactive
Cc1ccc(O)c([N+](=O)[O-])c1,outcome,[1],inactive
same,outcome,[2],inactive
same,outcome,[3],inactive
same,Potency,[4],inactive
same,Potency,[5],inactive
same,outcome,[7],inactive
COC(C)(C)CC(C)=O,outcome,[1],inactive
same,outcome,[2],inactive
same,outcome,[3],inactive
same,Potency,[4],inactive
same,Potency,[5],inactive
same,outcome,[7],inactive
same,Potency,[8],inactive
same,outcome,[10],inactive
same,outcome,[9],inactive
C/C=C(\C)C=O,outcome,[1],inactive
same,outcome,[2],inactive
same,outcome,[3],inactive
same,Potency,[4],inactive
same,Potency,[5],inactive
same,outcome,[6],inactive
same,outcome,[7],inactive
same,Potency,[8],inactive
same,outcome,[9],inactive
c1cc2ccc3ccc4ccc5cccc6c(c1)c2c3c4c56,"viability change, negative = cytotoxic",[1],2.39% [at 3.27 µM]
same,"viability change, negative = cytotoxic",[2],-2.17% [at 3.27 µM]
same,activity change,[3],0.83% [at 3.27 µM]
same,"activity change, negative = inhibition",[4],17.2% [at 3.27 µM]
same,"activity, negative = inhibition",[6],4.07% [at 3.27 µM]
same,"activity change, negative = cytotoxicity",[7],2.9% [at 3.27 µM]
same,"activity change, negative = cytotoxicity",[8],0.89% [at 3.32 µM]
same,"activity change, negative = cytotoxicity",[9],-0.247% [at 3.27 µM]
CC(=O)O[C@@H]1CC2C3CCc4cc(OC(=O)c5ccccc5)ccc4C3CCC2(C)[C@H]1OC(C)=O (stereo not given in full),outcome,[1],inactive
same,outcome,[2],inactive
same,outcome,[3],inactive
same,Potency,[4],inactive
same,Potency,[5],13.3 nM (active)
same,outcome,[7],inactive
same,outcome,[10],inactive
same,outcome,[9],inactive
C=CCOC(=O)CCCCCCCC,outcome,[1],inactive
same,outcome,[2],inactive
same,outcome,[3],inactive
same,Potency,[4],inactive
same,outcome,[6],inactive
same,outcome,[7],inactive
same,Potency,[8],inactive
same,outcome,[9],inactive
Cc1cc(C)c(C)c(C)c1,outcome,[1],inactive
same,outcome,[2],inactive
same,outcome,[3],inactive
same,Potency,[4],inactive
same,outcome,[6],inactive
same,outcome,[7],inactive
same,Potency,[8],inactive
same,outcome,[9],inactive
CC1(C)C(=O)C(C)(C)C1=O,outcome,[1],inactive
same,outcome,[2],inactive
same,outcome,[3],inactive
same,Potency,[4],inactive
same,outcome,[7],inactive
same,Potency,[8],inactive
same,outcome,[10],inactive
same,outcome,[9],inactive
Nc1cc(S(=O)(=O)O)ccc1O,outcome,[1],inactive
same,outcome,[2],inactive
same,outcome,[3],inactive
same,Potency,[4],inactive
same,outcome,[7],inactive
same,Potency,[8],inactive
same,outcome,[10],inactive
same,outcome,[9],inactive
CC12CCCC=C1C(=O)OC2=O (stereo not given),outcome,[1],inactive
same,outcome,[2],inactive
same,outcome,[3],inactive
same,Potency,[4],inactive
same,outcome,[7],inactive
same,Potency,[8],inactive
same,outcome,[10],inactive
same,outcome,[9],inactive
NS(=O)(=O)c1cc2c(cc1C(F)(F)F)NCNS2(=O)=O,outcome,[1],inactive
same,outcome,[2],inactive
same,outcome,[3],inactive
same,Potency,[4],inactive
same,outcome,[7],inactive
same,Potency,[8],inactive
same,outcome,[9],inactive
C[C@]12C=CC(=O)C=C1[C@@H](F)C[C@@H]1[C@@H]2[C@@H](O)C[C@@]2(C)[C@H]1CC[C@]2(O)C(=O)CO,outcome,[1],inactive
same,outcome,[2],inactive
same,outcome,[3],inactive
same,Potency,[4],inactive
same,outcome,[7],inactive
same,Potency,[8],inactive
same,outcome,[9],inactive
CC(C)(O)c1ccc(C(C)(C)O)cc1,outcome,[1],inactive
same,outcome,[2],inactive
same,outcome,[3],inactive
same,Potency,[4],inactive
same,outcome,[7],inactive
same,Potency,[8],inactive
same,outcome,[9],inactive
